The target in experiment [1] is Tyrosine-protein kinase Fyn (Homo sapiens) (UniProt P06241). Particulars: at 1 µM.
Experiment [2] has as its target Tyrosine-protein kinase HCK (Homo sapiens) (UniProt P08631). Particulars: at 0.1 µM.
For experiment [3] the target is unchanged. Particulars: at 1 µM.
Experiment [4] deals with Insulin-like growth factor 1 receptor (Homo sapiens) (UniProt P08069). Particulars: at 0.1 µM.
For experiment [5] the target is unchanged. Particulars: at 1 µM.
The target in experiment [6] is Insulin receptor (Homo sapiens) (UniProt P06213). Particulars: at 0.1 µM.
Chain of Insulin receptor (Homo sapiens) (P06213 28-758 limits assumed): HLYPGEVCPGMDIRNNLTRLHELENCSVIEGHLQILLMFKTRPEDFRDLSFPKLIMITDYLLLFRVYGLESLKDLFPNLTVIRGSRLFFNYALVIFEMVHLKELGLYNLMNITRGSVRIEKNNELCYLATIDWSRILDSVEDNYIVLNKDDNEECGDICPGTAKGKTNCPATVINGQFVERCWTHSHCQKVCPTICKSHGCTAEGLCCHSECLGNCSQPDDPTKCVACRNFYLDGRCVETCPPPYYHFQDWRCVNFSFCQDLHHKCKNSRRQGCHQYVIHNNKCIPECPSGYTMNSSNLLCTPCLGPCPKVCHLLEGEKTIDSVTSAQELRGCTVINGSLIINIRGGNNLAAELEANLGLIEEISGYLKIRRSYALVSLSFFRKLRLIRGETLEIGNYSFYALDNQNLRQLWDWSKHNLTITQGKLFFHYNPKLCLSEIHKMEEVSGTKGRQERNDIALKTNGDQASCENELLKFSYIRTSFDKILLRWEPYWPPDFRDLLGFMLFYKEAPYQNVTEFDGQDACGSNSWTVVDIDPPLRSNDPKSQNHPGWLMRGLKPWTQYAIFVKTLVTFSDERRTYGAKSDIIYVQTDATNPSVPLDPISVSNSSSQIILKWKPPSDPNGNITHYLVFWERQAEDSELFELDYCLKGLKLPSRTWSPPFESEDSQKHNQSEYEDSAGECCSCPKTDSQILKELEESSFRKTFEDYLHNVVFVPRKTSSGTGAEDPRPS
Chain of Insulin receptor (Homo sapiens) (P06213 763-1382 limits assumed): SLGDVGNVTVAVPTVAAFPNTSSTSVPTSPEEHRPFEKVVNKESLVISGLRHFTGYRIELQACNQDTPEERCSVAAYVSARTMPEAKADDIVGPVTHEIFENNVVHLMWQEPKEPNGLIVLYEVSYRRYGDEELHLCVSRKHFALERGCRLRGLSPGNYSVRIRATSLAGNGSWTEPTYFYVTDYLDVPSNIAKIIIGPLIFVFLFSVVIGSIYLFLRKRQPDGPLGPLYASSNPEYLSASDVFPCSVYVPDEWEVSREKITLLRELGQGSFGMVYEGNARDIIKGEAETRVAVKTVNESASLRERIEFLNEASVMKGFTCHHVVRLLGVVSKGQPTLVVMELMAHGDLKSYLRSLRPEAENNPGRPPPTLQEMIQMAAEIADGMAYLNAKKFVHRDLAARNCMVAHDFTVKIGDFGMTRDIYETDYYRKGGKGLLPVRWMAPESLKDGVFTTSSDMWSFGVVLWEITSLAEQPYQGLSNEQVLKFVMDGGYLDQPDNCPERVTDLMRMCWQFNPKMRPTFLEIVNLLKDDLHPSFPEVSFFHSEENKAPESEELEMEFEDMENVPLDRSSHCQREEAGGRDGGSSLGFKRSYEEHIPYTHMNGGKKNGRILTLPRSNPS
For experiment [7] the target is unchanged. Particulars: at 1 µM.
Experiment [8] deals with Insulin receptor-related protein (Homo sapiens) (UniProt P14616). Particulars: at 0.1 µM.
For experiment [9] the target is unchanged. To be noted: at 1 µM.
The target of experiment [10] is T1, Tyrosine-protein kinase ITK/TSK (Homo sapiens) (UniProt Q08881).
T1 sequence (whole entry): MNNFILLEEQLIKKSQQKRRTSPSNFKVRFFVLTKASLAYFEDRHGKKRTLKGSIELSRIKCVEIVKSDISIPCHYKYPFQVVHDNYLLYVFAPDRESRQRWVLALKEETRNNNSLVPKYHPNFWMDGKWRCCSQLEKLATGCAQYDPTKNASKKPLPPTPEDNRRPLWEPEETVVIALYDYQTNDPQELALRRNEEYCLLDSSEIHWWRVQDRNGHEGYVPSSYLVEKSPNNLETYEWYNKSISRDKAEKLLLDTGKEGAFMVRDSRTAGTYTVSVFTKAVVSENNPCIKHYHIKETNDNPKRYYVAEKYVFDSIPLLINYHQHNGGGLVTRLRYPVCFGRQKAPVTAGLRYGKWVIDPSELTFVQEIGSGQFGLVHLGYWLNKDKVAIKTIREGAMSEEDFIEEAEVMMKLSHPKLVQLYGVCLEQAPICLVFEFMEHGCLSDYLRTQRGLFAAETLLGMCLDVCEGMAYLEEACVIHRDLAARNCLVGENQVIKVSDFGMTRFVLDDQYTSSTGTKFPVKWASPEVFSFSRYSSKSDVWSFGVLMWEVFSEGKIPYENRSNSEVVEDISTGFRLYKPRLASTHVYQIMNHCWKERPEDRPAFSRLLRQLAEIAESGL
To be noted: at 0.1 µM.

Experiment [11] concerns the target T1, Tyrosine-protein kinase ITK/TSK (Homo sapiens). To be noted: at 1 µM.
For experiment [12], the target named is Tyrosine-protein kinase JAK1 (Homo sapiens) (UniProt P23458). To be noted: at 0.1 µM.
Chain of Tyrosine-protein kinase JAK1 (Homo sapiens) (P23458 whole entry): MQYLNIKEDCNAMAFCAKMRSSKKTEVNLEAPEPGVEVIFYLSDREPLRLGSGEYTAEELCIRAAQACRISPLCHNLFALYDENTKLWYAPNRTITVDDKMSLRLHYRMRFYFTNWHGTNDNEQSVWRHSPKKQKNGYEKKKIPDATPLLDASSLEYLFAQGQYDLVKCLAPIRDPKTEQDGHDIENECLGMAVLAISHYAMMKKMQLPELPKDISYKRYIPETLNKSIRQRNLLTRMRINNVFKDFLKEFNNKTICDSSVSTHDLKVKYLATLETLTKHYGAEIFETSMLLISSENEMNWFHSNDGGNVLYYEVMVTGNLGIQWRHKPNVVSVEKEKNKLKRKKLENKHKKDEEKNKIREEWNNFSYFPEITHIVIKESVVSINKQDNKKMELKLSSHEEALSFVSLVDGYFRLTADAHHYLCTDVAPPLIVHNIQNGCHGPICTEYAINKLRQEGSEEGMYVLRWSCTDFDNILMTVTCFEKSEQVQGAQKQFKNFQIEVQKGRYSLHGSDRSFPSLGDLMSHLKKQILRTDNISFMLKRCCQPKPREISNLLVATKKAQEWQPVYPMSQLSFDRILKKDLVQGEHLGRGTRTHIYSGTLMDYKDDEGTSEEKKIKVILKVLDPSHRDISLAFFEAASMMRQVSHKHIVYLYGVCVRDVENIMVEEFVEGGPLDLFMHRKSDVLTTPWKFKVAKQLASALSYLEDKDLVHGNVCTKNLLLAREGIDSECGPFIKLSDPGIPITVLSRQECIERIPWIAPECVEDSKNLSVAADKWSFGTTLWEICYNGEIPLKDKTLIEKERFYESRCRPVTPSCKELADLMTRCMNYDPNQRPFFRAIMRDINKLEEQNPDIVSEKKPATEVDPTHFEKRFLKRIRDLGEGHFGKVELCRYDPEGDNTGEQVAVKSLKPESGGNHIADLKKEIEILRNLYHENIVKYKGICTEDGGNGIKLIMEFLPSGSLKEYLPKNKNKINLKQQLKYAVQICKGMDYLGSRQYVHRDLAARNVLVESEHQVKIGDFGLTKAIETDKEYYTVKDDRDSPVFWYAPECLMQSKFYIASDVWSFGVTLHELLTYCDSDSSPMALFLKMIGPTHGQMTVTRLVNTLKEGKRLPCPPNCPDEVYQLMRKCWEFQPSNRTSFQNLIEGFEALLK
Experiment [13] shares this target. Particulars: at 1 µM.
In experiment [14] the target is Tyrosine-protein kinase JAK2 (Homo sapiens) (UniProt O60674). Particulars: at 0.1 µM.
The target is the same in experiment [15]. To be noted: at 1 µM.
Experiment [16] concerns the target T2, Tyrosine-protein kinase JAK3 (Homo sapiens) (UniProt P52333).
T2 sequence (whole entry): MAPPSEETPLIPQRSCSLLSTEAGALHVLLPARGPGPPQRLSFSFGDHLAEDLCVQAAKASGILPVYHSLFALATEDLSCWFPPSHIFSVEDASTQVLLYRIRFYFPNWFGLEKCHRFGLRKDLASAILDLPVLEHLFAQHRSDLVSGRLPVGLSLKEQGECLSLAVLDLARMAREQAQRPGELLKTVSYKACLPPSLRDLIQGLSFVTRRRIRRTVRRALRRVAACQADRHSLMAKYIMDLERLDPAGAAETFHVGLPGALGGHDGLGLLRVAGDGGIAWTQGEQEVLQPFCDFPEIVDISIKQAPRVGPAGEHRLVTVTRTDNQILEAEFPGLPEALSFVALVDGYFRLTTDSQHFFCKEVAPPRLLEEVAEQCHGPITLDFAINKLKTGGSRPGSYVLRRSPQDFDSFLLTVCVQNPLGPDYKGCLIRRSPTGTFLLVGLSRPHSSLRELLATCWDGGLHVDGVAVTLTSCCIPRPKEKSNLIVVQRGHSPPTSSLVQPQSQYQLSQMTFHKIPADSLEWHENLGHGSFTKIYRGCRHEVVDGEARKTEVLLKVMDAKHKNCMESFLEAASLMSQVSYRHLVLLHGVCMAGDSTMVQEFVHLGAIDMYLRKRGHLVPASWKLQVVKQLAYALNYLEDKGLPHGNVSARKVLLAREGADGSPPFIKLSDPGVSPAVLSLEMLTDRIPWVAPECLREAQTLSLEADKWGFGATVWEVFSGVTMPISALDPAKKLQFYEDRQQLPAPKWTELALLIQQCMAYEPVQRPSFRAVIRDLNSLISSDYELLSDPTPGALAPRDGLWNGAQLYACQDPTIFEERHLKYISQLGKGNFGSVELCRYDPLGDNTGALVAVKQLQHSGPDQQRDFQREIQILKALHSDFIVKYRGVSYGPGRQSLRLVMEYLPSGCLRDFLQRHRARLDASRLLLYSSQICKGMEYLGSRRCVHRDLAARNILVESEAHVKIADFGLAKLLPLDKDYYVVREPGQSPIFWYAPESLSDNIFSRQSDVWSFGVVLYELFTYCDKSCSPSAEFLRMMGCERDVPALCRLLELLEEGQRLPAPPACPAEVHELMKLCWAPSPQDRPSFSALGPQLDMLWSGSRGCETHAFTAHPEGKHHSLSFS
To be noted: at 0.1 µM.

The target of experiment [17] is T2, Tyrosine-protein kinase JAK3 (Homo sapiens). Particulars: at 1 µM.
Experiment [18] deals with Vascular endothelial growth factor receptor 2 (Homo sapiens) (UniProt P35968). Particulars: at 0.1 µM.
Chain of Vascular endothelial growth factor receptor 2 (Homo sapiens) (P35968 whole entry): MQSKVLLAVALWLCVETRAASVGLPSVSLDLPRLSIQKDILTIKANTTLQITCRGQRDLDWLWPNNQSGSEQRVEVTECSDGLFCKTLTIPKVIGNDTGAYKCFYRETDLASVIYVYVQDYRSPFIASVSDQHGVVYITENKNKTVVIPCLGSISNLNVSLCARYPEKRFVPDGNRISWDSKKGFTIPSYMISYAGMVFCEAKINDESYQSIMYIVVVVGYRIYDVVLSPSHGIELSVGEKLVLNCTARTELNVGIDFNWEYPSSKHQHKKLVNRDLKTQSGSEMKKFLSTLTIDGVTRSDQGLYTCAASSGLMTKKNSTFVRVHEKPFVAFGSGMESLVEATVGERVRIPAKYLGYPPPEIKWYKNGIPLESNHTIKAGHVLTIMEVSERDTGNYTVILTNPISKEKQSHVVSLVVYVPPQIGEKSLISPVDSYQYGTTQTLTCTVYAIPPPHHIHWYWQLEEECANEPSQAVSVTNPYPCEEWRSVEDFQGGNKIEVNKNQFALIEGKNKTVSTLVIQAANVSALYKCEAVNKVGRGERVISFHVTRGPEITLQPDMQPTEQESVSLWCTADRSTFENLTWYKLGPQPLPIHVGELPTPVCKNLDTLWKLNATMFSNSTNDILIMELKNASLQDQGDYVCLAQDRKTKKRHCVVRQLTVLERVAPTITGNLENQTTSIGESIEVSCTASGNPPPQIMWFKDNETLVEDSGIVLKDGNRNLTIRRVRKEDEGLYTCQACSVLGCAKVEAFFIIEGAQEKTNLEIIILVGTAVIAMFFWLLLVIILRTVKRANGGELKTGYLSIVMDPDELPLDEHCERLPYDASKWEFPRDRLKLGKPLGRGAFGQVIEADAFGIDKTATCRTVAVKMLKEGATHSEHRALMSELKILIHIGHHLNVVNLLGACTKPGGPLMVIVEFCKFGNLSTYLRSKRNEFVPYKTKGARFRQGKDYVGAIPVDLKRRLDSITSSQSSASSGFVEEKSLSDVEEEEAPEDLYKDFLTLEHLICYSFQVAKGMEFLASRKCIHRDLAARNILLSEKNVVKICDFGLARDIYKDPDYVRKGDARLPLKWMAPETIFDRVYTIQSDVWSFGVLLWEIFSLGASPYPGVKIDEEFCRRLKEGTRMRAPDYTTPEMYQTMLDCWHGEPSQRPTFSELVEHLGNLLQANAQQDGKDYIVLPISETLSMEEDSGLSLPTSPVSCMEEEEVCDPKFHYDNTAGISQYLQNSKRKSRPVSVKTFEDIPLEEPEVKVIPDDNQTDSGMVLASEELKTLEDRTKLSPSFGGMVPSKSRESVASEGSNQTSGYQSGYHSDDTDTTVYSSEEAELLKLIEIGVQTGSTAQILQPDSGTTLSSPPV
For experiment [19] the target is unchanged. Particulars: at 1 µM.
The target in experiment [20] is Mast/stem cell growth factor receptor Kit (Homo sapiens) (UniProt P10721). To be noted: at 0.1 µM.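 Also: values are mean inhibition of KIT, from the GSK PKIS dataset.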

Structures are written as SMILES.

Chain of Tyrosine-protein kinase HCK (Homo sapiens) (P08631 2-526 limits assumed): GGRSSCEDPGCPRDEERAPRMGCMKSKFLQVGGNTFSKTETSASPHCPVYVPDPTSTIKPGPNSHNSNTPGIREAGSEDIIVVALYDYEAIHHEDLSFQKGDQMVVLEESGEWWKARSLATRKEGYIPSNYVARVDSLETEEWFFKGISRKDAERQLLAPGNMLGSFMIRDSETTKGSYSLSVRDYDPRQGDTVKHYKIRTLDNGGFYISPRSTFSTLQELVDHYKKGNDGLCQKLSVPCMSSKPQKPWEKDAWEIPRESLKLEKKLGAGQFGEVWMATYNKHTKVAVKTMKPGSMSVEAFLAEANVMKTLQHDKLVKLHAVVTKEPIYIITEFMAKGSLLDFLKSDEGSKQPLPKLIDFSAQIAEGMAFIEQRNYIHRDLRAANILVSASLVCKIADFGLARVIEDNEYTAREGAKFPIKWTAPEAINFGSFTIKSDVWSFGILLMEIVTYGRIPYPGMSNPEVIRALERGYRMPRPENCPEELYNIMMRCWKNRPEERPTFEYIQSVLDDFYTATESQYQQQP
Chain of Tyrosine-protein kinase Fyn (Homo sapiens) (P06241 2-537 limits assumed): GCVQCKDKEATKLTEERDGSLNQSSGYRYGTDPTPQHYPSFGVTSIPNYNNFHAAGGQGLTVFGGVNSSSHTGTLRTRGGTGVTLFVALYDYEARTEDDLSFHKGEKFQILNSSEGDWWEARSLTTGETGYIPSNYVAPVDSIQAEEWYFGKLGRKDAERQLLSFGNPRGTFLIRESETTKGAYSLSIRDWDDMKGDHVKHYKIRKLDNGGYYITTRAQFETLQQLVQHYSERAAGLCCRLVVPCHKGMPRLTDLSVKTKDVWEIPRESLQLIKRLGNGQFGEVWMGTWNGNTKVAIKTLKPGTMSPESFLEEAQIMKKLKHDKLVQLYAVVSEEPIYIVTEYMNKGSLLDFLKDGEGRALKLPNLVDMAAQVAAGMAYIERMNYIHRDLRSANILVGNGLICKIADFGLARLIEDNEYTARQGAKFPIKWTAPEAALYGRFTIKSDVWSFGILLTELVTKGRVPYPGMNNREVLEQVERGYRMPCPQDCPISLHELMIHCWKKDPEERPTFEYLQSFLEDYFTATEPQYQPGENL

The inhibition is the relative decrease from the control value, in per cent. Take `O=C1NC(=O)C(c2ccccc2Cl)=C1Nc1cccc(O)c1`: the inhibition is 2.43% in [1]; 3.62% in [2]; 5.29% in experiment [3]; 3.77% in experiment [4]; 2.85% in experiment [5]; 0.88% in [6]. The inhibition is 4.12% in experiment [7]; 7.16% in experiment [8]; 2.14% in [9]; 1.12% in experiment [10]; 2.08% in experiment [11]; 3.43% in experiment [12]. Moreover, the inhibition in [13] came out at 0.51%; in [14] it was 2.97%; in experiment [15], 4.56%; in experiment [16], 0.39%; in experiment [17], 21.8%; in experiment [18] it was 4.45%. The inhibition amounted to 6.91% in [19] and 0.48% in experiment [20].

`NC(=O)c1cccc(Nc2nccc(Nc3cccc4[nH]ncc34)n2)c1`: the inhibition is 96.1% in experiment [1]; 64% in experiment [2]; 84.6% in experiment [3]; -0.89% in [4]; 15.5% in experiment [5]; -2.6% in experiment [6]. For the same compound, the inhibition was 16.8% in experiment [7]; -0.86% in experiment [8]; 0.93% in experiment [9]; -0.33% in experiment [10]; 1.1% in experiment [11]; 19.6% in experiment [13]. Also, the inhibition stood at 6.75% in [14]; 57% in experiment [15]; 0.54% in experiment [16]; 25.2% in experiment [17]; 16.1% in experiment [18]; 63.1% in experiment [19]. Besides, the inhibition in experiment [20] worked out at 48.5%.

For the compound `CCn1c(-c2nonc2N)nc2cncc(C(=O)N3CCNCC3)c21`, the inhibition in experiment [1] was 2.87%; in [2], 6.76%; in experiment [3], 9.25%; in experiment [4], 8.86%; in [5] it was 9.25%; in [6], 10.5%. For the same compound, the inhibition was 9.41% in experiment [7]; 4.06% in experiment [8]; 6.22% in experiment [9]; 2.63% in [10]; 2.09% in experiment [11]; 4.28% in experiment [12]. Also, the inhibition in experiment [13] was 4.72%; in experiment [14], 4.03%; in experiment [15], 2.86%; in experiment [16] it was -0.41%; in experiment [17] it was -0.7%; in experiment [18] it was 3.99%. Besides, the inhibition was determined as 9.13% in experiment [19] and 7.95% in experiment [20].

For `O=C1NC(=O)C(c2ccc(Cl)cc2)=C1Nc1ccc(Cl)c(C(=O)O)c1`, the inhibition was 0.57% in [1]; 0.67% in experiment [2]; 3.62% in [3]; 0.06% in [4]; -0.55% in [5]; 2.24% in [6]. Further, the inhibition in [7] was 2.54%; in experiment [8] it was -0.43%; in experiment [9], -1.7%; in [10], -0.06%; in experiment [11], 0.04%; in experiment [12], -3.25%. Further, the inhibition was -7.51% in experiment [13]; -0.25% in experiment [14]; -0.22% in [15]; 0.01% in experiment [16]; 2.64% in [17]; 4.84% in experiment [18]. For the same compound, the inhibition was 9.16% in experiment [19] and -0.92% in [20].

As for `COc1cc2ncn(-c3cc(OCc4ccccc4Cl)c(C(N)=O)s3)c2cc1OC`, the inhibition was found to be 23.5% in experiment [1]; 4.09% in experiment [2]; 27.1% in experiment [3]; 2.22% in [4]; 2.52% in experiment [5]; 4.5% in experiment [6]. For the same compound, the inhibition is 7.12% in experiment [7]; -1.76% in experiment [8]; 0.06% in experiment [9]; 0.4% in experiment [10]; 3.19% in experiment [11]; 0.17% in experiment [12]. The inhibition in experiment [13] turned out to be 5.86%; in experiment [14], 0.18%; in experiment [15] it was 0.34%; in experiment [16], 0.35%; in [17], 4.86%; in [18] it was 12.2%. The inhibition was determined as 53.9% in experiment [19] and 0.54% in experiment [20].

With `CC1=C(C(=O)Nc2ccc3[nH]ncc3c2)C(c2ccc(F)cc2)NC(=O)N1` (centres undefined), the inhibition in experiment [1] amounted to 4.69%; in experiment [2] it was 3.04%; in experiment [3] it was 2.81%; in [4] it was 9.13%; in experiment [5], 8.59%; in [6] it was 4.97%. In addition, the inhibition in [7] is 4.22%; in experiment [8], 0.88%; in [9] it was 0.72%; in [10] it was 0.65%; in experiment [11] it was 1.33%; in experiment [12], 14.4%. Besides, the inhibition in experiment [13] turned out to be 70.3%; in experiment [14] it was 2.59%; in experiment [15] it was 35.1%; in experiment [16], 1.07%; in experiment [17], 30.8%; in [18], 4.24%. For the same compound, the figures for the inhibition in [19] and in experiment [20] were 12.3% and 5.14%, respectively.

Regarding `Cc1ccc(NC(=O)c2ccnc(N3CCCC3)c2)cc1-c1ccc(C(=O)NCC2CC2)cc1`, the inhibition is -1.49% in [1]; 4.55% in experiment [2]; 10.7% in experiment [3]; -4.41% in [4]; -3.36% in [5]; 6.4% in experiment [6]. The inhibition was 11.3% in experiment [7]; 2.43% in [8]; 2.2% in experiment [9]; -1.68% in [10]; -1.06% in [11]; 4.61% in [12]. The inhibition was 5.32% in experiment [13]; 1.37% in [14]; 2.33% in experiment [15]; -2.85% in experiment [16]; 2.32% in experiment [17]; 9.55% in [18]. Besides, the inhibition is 10.2% in experiment [19] and 5.54% in [20].

Source of the values: ChEMBL document CHEMBL1961873, “Compounds: GSK PKIS; Assays: Nanosyn kinase panel” (2012).
